From ChEMBL document CHEMBL3988442, “University of Dundee, Small-Polar-MMV Screening Library” (2021)
Hit rate of the full screen: of about 38,000 compounds, about 1,200 (3.2%) showed an effect of 50% or more. The median lay at about -58%. For the sample, strong results were picked, then their nearest neighbours and some compounds at random.

tested on: Plasmodium falciparum; experiment: Calibr Malaria Delayed Death Assay SOP; assay type: functional, organism-based; design: scale not given: in the data most compounds retested in dose-response had high values; conditions: concentration 4.99e-06 (unit not given; other assays of the set use mol/L)

Point of comparison: CCOC1COC2(CCN(Cc3cccc(C)n3)CC2)C1.O=C(O)C(F)(F)F (centres undefined), “Percent Effect” value -37.49%. Against it:
- COc1ccc(C(NCc2cccc(C#N)c2)C(C)C)cc1 (centres undefined) — higher, -12.81%
- COc1ccc(C(NCc2cccc(C#N)c2)C2CC2)cc1 (centres undefined) — higher, 47.49%
- COc1ccc(C(NCc2cccc(O)c2)C2CC2)cc1 (centres undefined) — higher, 83.32%
- CC(C)CCNC(=O)NC(C)c1nncn1C (centres undefined) — lower, -95.25%
- CN1CCC2(CC1)CN(C(=O)c1cccnc1)c1ccc(Cl)cc12 — higher, 55.37%
- CCN1CCC2(CC1)CN(C(=O)c1cccnc1)c1ccc(Cl)cc12.O=C(O)C(F)(F)F.O=C(O)C(F)(F)F — higher, 9.219%
- CC(=O)N1CCC2(CC1)CN(C(=O)c1cccnc1)c1ccc(F)cc12.O=C(O)C(F)(F)F — lower, -38.16%
- O=C(CN1CCC(c2nnc(C(F)(F)F)o2)CC1)Nc1cccc(Cl)c1 — lower, -52.49%
- CC(C)Nc1ncnc2c1CCN(C(=O)c1ccccc1F)CC2.O=C(O)C(F)(F)F — lower, -96.03%
- O=S(=O)(NC1=NCN(CCc2cccs2)CN1)c1ccc(Br)cc1 — higher, -31.17%
- CCCC(=O)N1CCC(N2CC[C@@](O)(CCOC)[C@H](C)C2)CC1 — higher, -32.76%
- CCCS(=O)(=O)N1CCC2(CC1)CC(Nc1ncccn1)CO2 (centres undefined) — lower, -70.84%
- CC(C)N(C)Cc1cnc2n1CCN(C(=O)c1cccs1)C2 — higher, 60.68%
- O=C(c1cccs1)N1CCc2ncc(Cn3cncn3)n2CC1 — lower, -172.5%
- CC(C)N(C)Cc1cnc2n1CCN(CCc1ccccc1)C2.O=C(O)C(F)(F)F.O=C(O)C(F)(F)F — higher, 0.4179%
- CC(C)N(C)Cc1cnc2n1CCN(C(=O)Cc1ccccn1)C2.O=C(O)C(F)(F)F.O=C(O)C(F)(F)F — higher, -6.542%
- O=C(NC1CC1)N1CCn2c(Cn3cccn3)cnc2C1.O=C(O)C(F)(F)F — lower, -67.84%
- Cc1noc(C2CCC3(CCN(C(=O)c4ccnnc4)CC3)O2)n1 (centres undefined) — lower, -55.26%
- Cc1cccc(NC(=O)[C@@H]2CCCN2Cc2nc(C)c(C)o2)n1 — higher, -28.43%
- CC(C)Nc1ncnc2c1CCNCC2 — lower, -47.68%
- CCOc1ccc(C(C)Nc2ncnc3c2CCNC3)cc1OCC (centres undefined) — higher, 46.78%
- CC(Nc1ncnc2c1CCNC2)c1ccc2c(c1)CCCC2 (centres undefined) — higher, 70.15%
- Cc1ccc(C)c(-n2ncc(C(=O)NCC3COC(C)(C)O3)c2N)c1 (centres undefined) — lower, -97.45%
- COCCN(C)C[C@@H]1CN(C(=O)c2cccc(C#N)c2)C[C@@H]1CO — lower, -70.73%
- COc1cc(Cl)c(NCc2c(C)noc2C)cc1OC — lower, -68.38%
- CC1CN(c2ncccc2C(=O)Nc2cccc3c2CCCC3)CCN1 (centres undefined) — higher, 10.16%
- Cc1cccc(C(=O)Nc2cccc3c2CCCC3)n1 — lower, -261.8%
- O=C(Nc1cccc2c1CCCC2)c1cccnc1N1CCCNCC1 — higher, 53.52%
- Cc1cccc(OC2CCN(C(=O)c3ccc4ncsc4c3)CC2)n1 — lower, -115.6%
- CCNc1ncc2c(n1)CN(c1ccc(Cl)cc1)C2=O — lower, -180.2%
- Cc1cccc(COC2COC3(CCN(S(C)(=O)=O)CC3)C2)n1.O=C(O)C(F)(F)F (centres undefined) — lower, -59.75%
- CCN1CCC2(CC1)CC(NCc1cccc(C)n1)c1ccccc1O2.O=C(O)C(F)(F)F.O=C(O)C(F)(F)F.O=C(O)C(F)(F)F (centres undefined) — higher, 91.27%
- CCCC(=O)N1CCC2(CC1)CC(NC(C)=O)c1ccccc1O2 (centres undefined) — lower, -58.82%
- Cc1cccc(COC2COC3(CCN(Cc4ccoc4)CC3)C2)n1 (centres undefined) — higher, -18.84%
- COC(=O)c1cc(C)nc(N2CCN(Cc3ccn(C(C)C)c3)CC2)n1 — higher, -8.689%
- Cc1cccc(NC(=O)CN2C(=O)CC(C)(C)c3ccccc32)n1 — lower, -54.59%
- CC(C)OCCC(=O)N1CCN(CC(O)c2ccccc2)CC1 (centres undefined) — lower, -51.21%
- COc1cc(N2CC[C@@H]3O[C@@H](C(=O)NCCN(C)C)C[C@@H]32)ncn1 — lower, -52.73%
- O=C(Cc1n[nH]c(-c2cncc(Br)c2)n1)NCc1cccnc1 — higher, -11.15%
- Cn1ncc2c1CCCC2NCc1cccc(OC2CCCC2)c1 (centres undefined) — higher, 2.699%
- CC(C)[C@H](NC(=O)Cn1nc2c(cc1=O)CCCC2)C(=O)O — lower, -82.81%
- CCn1nccc1CNC(=O)C1CCCCC1 — lower, -119.3%
- Cc1cc(NC(=O)N2CCCC2C(=O)NC2CC2)c2ncccc2c1 (centres undefined) — lower, -118%
- Cc1cc(NC(=O)N2CCCC2C(C)(C)O)c2ncccc2c1 (centres undefined) — higher, -22.81%
- Cc1cc(NC(=O)NC2CCN(C(C)C)CC2)c2ncccc2c1 — higher, 79.09%
- CC(C)C(=O)Nc1ccc2c(c1)ncn2CC(=O)NCCN(C)C — lower, -104.6%
- O=C(C[S+]([O-])Cc1cccc(Cl)c1)NC1CCCC1 (centres undefined) — lower, -107.7%
- O=C(NCCc1cccc(Cl)c1)C1CCOCC1 — lower, -133.6%
- O=C(Cc1cccc(Cl)c1)N[C@@H]1CCNC[C@H]1O — lower, -79.06%
- O=C(O)c1cn2cc(C(F)(F)F)ccc2n1 — higher, -36.42%
- O=C(NCc1ccco1)[C@H]1C[C@H]2OCC[C@H]2N(C(=O)c2ccnnc2)C1 — higher, -30.68%
- CCCN1CCC(N2CCOC(Cc3cccc(OC)c3)C2)CC1 (centres undefined) — lower, -127.7%
- O=C(NCCN1CCCCC1)c1nc(-c2cccc3[nH]ccc23)no1 — higher, 15.88%
- CCC(=O)N1CCCC1c1csc(Nc2cnccn2)n1 (centres undefined) — lower, -46.83%
- COCC(=O)N1CCCC1c1csc(Nc2cnccn2)n1 (centres undefined) — lower, -55%
- O=C(O)C(F)(F)F.O=C(O)C(F)(F)F.O=C1NC2(CCN(Cc3ccoc3)CC2)CC1c1ccncc1 (centres undefined) — higher, -15.5%
- Nc1nccc(N2CCC(c3cc(Cc4ccccc4)n[nH]3)CC2)n1 — higher, 35.49%
- Cc1csc(CNC(=O)NCC(O)c2ccc(F)c(F)c2)n1 (centres undefined) — higher, 2.8%
- Cc1n[nH]c(C)c1CNCC(O)c1ccc(F)c(F)c1 (centres undefined) — higher, 14.72%
- Cc1n[nH]cc1CNCC(O)c1ccc(F)c(F)c1.Cl (centres undefined) — higher, -33.27%
- Cc1nc(CNC(=O)NCC(O)c2ccc(F)c(F)c2)cs1 (centres undefined) — lower, -178.5%
- Cc1cc(C)c(CNCC(O)c2ccc(F)c(F)c2)c(C)c1.Cl (centres undefined) — higher, 92.75%
- COCCCNc1nc(CNC(C)=O)cc(-c2ccco2)n1 — lower, -87.48%
- O=C(O)C(F)(F)F.O=S(=O)(C1CC1)N1CCc2ncnc(N3CCCC3)c2CC1 — lower, -107.1%
- CCc1nc(C2CCCN2Cc2cnc(C)cn2)no1 (centres undefined) — higher, -15.63%
- CC(C)c1cc(NC(=O)CN2CCCC2Cn2cncn2)on1 (centres undefined) — lower, -56.31%
- CN1CCCc2cc(CNC(=O)c3ccncc3)ccc21 — higher, -23.61%
- COc1cc(C(=O)NCc2ccc3c(c2)CCCN3C)cc(OC)c1Br — higher, 65%
- COC(=O)c1cccc(C(=O)NCc2ccc3c(c2)CCCN3C)c1 — higher, -12.04%
- Cc1nn(CC(O)CN2CCC(C)CC2)c(=O)c(C#N)c1C (centres undefined) — lower, -55.82%
- COc1ccc2c(ccn2CC(=O)NC[C@@H]2CCCN3CCCC[C@H]23)c1 — lower, -61.04%
- O=C(Cn1ccc2cc(Br)ccc21)NC[C@@H]1CCCN2CCCC[C@H]12 — higher, -18.45%
- O=C(O)C1CCN(C(=O)CCn2ccc3cc(Br)ccc32)CC1 — lower, -107.6%
- O=C(Cn1ccc2ccccc21)NC[C@@H]1CCCN2CCCC[C@H]12 — higher, -17.29%
- O=C(Cn1ccc2ccc(F)cc21)NC[C@@H]1CCCN2CCCC[C@H]12 — higher, 36.3%
- O=C(O)C1CCN(C(=O)Cn2ccc3c(Cl)cccc32)CC1 — lower, -74.89%
- O=C(Cn1ccc2ccc(Br)cc21)NC[C@@H]1CCCN2CCCC[C@H]12 — higher, 78.77%
- Cc1cccc2c1ccn2CC(=O)NC[C@@H]1CCCN2CCCC[C@H]12 — higher, 70.06%
- O=C(CCn1ccc2cc(Br)ccc21)NC[C@@H]1CCCN2CCCC[C@H]12 — higher, 65.78%
- CC(C)c1nsc(N2CCC(OCCN3CCOCC3)CC2)n1 — lower, -47.66%
- CN(C)C(=O)COCC1CN(C2CCC2)Cc2ncn(C)c21.O=C(O)C(F)(F)F.O=C(O)C(F)(F)F (centres undefined) — lower, -81.18%
- Cc1cc2ccccc2n1CCC(=O)N1CCCC(O)(CN(C)C)CC1 (centres undefined) — higher, 54.68%
- CN(C)CC1(O)CCCN(C(=O)Cn2nc3ccccc3n2)CC1 (centres undefined) — lower, -95.76%
- Cc1c(C(=O)N2CCCC(O)(CN(C)C)CC2)c2cc(O)ccc2n1C (centres undefined) — lower, -101.4%
- Cn1nnc2c1C(COCC1CC1)CN(C(=O)Cc1cccs1)C2 (centres undefined) — higher, -35.42%
- N#Cc1c(CN2CCCC2Cn2cccn2)cn2ccccc12 (centres undefined) — lower, -64.03%
- CCc1cc(C(=O)N2CC[C@@H](c3ccc4ccccc4c3)[C@H](O)C2)[nH]n1 — higher, 17.14%
- CN(Cc1noc(C2CC2)n1)CC1CCN(CCO)CC1 — lower, -111.1%
- CC(O)CN1CCC(CN(C)Cc2cc(F)cc3cccnc23)CC1 (centres undefined) — higher, 86.77%
- OCCN1CCN(Cc2cc(Cl)cc3cccnc23)CC1 — higher, -35.44%
- CC(O)CN1CCC(CN(C)CCC(=O)NC2CCCC2)CC1 (centres undefined) — lower, -87.19%
- CC(O)CN1CCC(CN(C)CC(=O)NC(C)C)CC1 (centres undefined) — lower, -132.6%
- CN(Cc1cc(F)cc2cccnc12)CC1CCN(CCO)CC1 — higher, 84.26%
- CN(CC(N)=O)Cc1cc(Cl)cc2cccnc12 — lower, -110.1%
- CN(Cc1cc(Cl)cc2cccnc12)CC1CCN(CCO)CC1 — higher, 88.36%
- CC(C)c1nc(CN(C)CC2CCN(CCO)CC2)no1 — higher, -37.31%
- CCn1cc(Br)c(C(=O)NCc2ccccc2)n1 — lower, -62.24%
- COc1ccc(C(=O)N2CCC(Nc3cccnn3)CC2)cn1 — lower, -79.23%
